PubChem BioAssay
Some of the results follow. Active and inactive are the calls of the source.

Experiments:
[1] = target: Inward rectifier potassium channel 2 (Mus musculus) (UniProt P35561); experiment: mouse Kir2.1 channel blockers, retest, confirmation, cell-based, FluxOR thallium flux, duplicate (AID 2032); settings: Kir2.1-expressing cells, FluxOR thallium flux fluorescence, at 10 µM; active compounds read low
[2] = nonspecific thallium flux effects in parental HEK293 cells, confirmation, counter-screen for Kir2.1 inhibitor project, cell-based, FluxOR thallium flux, duplicate, single concentration (AID 2105;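 active means dye signal at least 3 control SD above or below untreated wells in both duplicates, raw fluorescence within 3, either direction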;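 on FluxOR signal as % of negative control (100 = no effect): percent is based on the flux ratio of peak minus minimum fluorescence over baseline F0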); settings: FluxOR thallium flux fluorescence, at 10 µM; 0% = unstimulated blank wells
[3] = nonspecific thallium flux increase in parental CHO-K1, confirmation, counter-screen for KCNQ2 potentiator project, cell-based, FluxOR thallium flux, duplicate (AID 2282;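 active means signal rise of at least 3 SD above the untreated control mean, in both duplicate wells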;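 further: counter screen of KCNQ2 potentiator hits so any rise reflects channel-independent effects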); settings: parental CHO-K1 cells, FluxOR thallium flux fluorescence; at 10 µM; active compounds read high; zero = vehicle mean+3SD, 100% = vehicle-minus-blank window
[4] = target: Potassium voltage-gated channel subfamily KQT member 1 (Homo sapiens) (UniProt P51787); experiment: human KCNQ1 channel potentiation off-target, confirmation, selectivity assay for KCNQ2 potentiator project, cell-based, CHO, FluxOR thallium flux (AID 2283;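 active means fluorescence ratio rise of at least 3 SD of vehicle wells above their mean, in both replicate wells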;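 further: 0% = vehicle mean plus 3 SD and 100% = vehicle minus unstimulated blank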); settings: CHO KCNQ1 stable, FluxOR thallium flux fluorescence; at 10 µM; active compounds read high; beyond 3SD, as % of vehicle-control signal
[5] = target: Potassium voltage-gated channel subfamily KQT member 2 (Rattus norvegicus) (UniProt O88943); experiment: rat KCNQ2 channel potentiators, confirmation, cell-based, CHO, FluxOR thallium flux, duplicate (AID 2287;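 active means fluorescence ratio rising 3 SD or more over the vehicle control mean in both replicates, plus primary screen hit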;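 further: peak minus minimum thallium fluorescence divided by baseline after K/Tl stimulus; 0% = vehicle mean plus 3 SD and 100% = vehicle minus unstimulated blank difference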); settings: CHO-KCNQ2 cells, FluxOR thallium flux fluorescence; at 10 µM; active compounds read high
[6] = target: Inward rectifier potassium channel 2 (Mus musculus) (UniProt P35561); experiment: PubChem AID 2345; settings: HEK293 Kir2.1, FluxOR thallium flux fluorescence; at 10 µM; active compounds read high;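 further: 0% = vehicle mean plus 3 SD and 100% = vehicle minus no-stimulus blank window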
[7] = target: Potassium voltage-gated channel subfamily KQT member 2 (Rattus norvegicus) (UniProt O88943); experiment: potentiators of retigabine-insensitive KCNQ2 W236L, mechanism study for KCNQ2 potentiator project, cell-based, rat KCNQ2 W236L, CHO, automated patch clamp (AID 2558;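 active means current increase at least 3 SD of the untreated controls above them in both duplicate recordings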); settings: at 25 µM; outcome: automated patch clamp current
[8] = thallium flux activation in parental CHO cells, counter-screen for KCNQ1 potentiator project (AID 493006;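 active means duplicate-averaged activation above buffer control mean plus 5 SD of those controls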;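 on activation: fluorescence ratio of max minus min over baseline after K+ and Tl+ depolarization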); settings: parental CHO-K1 cells, FluxOR thallium flux, at 10 µM; active compounds read high
[9] = target: Potassium voltage-gated channel subfamily KQT member 1 (Homo sapiens) (UniProt P51787); experiment: KCNQ1 potassium channel potentiators, confirmation, FluxOR thallium flux, CHO cells, duplicates (AID 493007;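 active means potentiation averaged over duplicate wells exceeding buffer-only control mean by more than 3 SD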;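 on outcome: cells depolarized by a potassium plus thallium sulfate stimulus after compound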;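 on potentiation: 0% = buffer-only wells and 100% = R-L3 activator control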); settings: KCNQ1 cell line, FluxOR thallium flux fluorescence, at 10 µM; active compounds read high, % of reference activator effect, buffer zero
[10] = target: Potassium voltage-gated channel subfamily KQT member 2 (Rattus norvegicus) (UniProt O88943); experiment: rat KCNQ2 channel potentiation, selectivity assay for KCNQ1 potentiator project, KCNQ2-CHO-K1 cells (AID 493009;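 active means mean duplicate potentiation above the buffer control mean plus 5 SD of buffer wells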;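 further: assay conditions were tuned for KCNQ1 rather than KCNQ2 modulators; signal is max minus min fluorescence divided by baseline after thallium stimulus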); settings: FluxOR thallium flux fluorescence, at 10 µM; active compounds read high, scaled: buffer 0, activator control 100
[11] = target: Potassium voltage-gated channel subfamily KQT member 1 (Homo sapiens) (UniProt P51787); experiment: KCNQ1 channel current potentiators, confirmation, orthogonal assay for KCNQ1 potentiator project, IonWorks patch clamp, KCNQ1-CHO cells (AID 493184;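 active means current rise at least 3 SD above the untreated control mean in each of two repeat wells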); settings: automated patch clamp current, at 10 µM; active compounds read high
[12] = target: Short transient receptor potential channel 4 (Mus musculus) (UniProt Q9QUQ5); experiment: mouse TRPC4 membrane potential modulation by TRPC6 hits, confirmation, selectivity assay for TRPC6 inhibitor project, cell-based, second specificity screen, HEK293 TRPC4/mu-opioid (AID 2776;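 active means compounds whose fluorescence signal differed from control wells by over 3 SD, either direction, in both duplicate plates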); settings: HEK293 TRPC4/MOR, membrane potential dye fluorescence, at 10 µM, channel activated by saturating DAMGO dose; active compounds read high
[13] = tested on: transient receptor potential cation channel C4 (TRPC4), mouse; experiment: mouse TRPC4 modulation by TRPC6 hits, confirmation, selectivity assay for TRPC6 inhibitor project, cell-based, HEK293 TRPC4/mu-opioid, membrane potential dye (AID 2777;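 active means rise or fall in signal beyond 3 SD of buffer-only wells in both replicate plates, either sign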;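 further: integrated kinetic ratio of fluorescence range over baseline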); settings: membrane potential fluorescence, at 10 µM
[14] = nonspecific membrane potential effects, parental HEK293, confirmation, counter-screen for TRPC6 inhibitor project, cell-based, second counter screen (AID 2779;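 active means membrane potential signal moving either way by over 3 SD of the maximum-effect control, in both duplicate plates, meaning non-specific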); settings: parental HEK293 membrane potential dye fluorescence; at 10 µM; maximal acetylcholine challenge after compound addition
[15] = membrane potential modulation in parental HEK293, confirmation, counter-screen for TRPC6 inhibitor project, cell-based (AID 2780;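 active means membrane potential signal shifting up or down by more than 3 SD of buffer-only wells, on both duplicate plates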); settings: parental HEK293 membrane potential dye fluorescence; at 10 µM
[16] = target: Short transient receptor potential channel 6 (Mus musculus) (UniProt Q61143); experiment: mouse TRPC6 channel inhibitors, confirmation, HEK293 cells, membrane potential dye, duplicate (AID 488960;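 active means fluorescence ratio falls more than 5 SD below the full-stimulation control mean, in both duplicate runs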); settings: ACh-evoked depolarization, at 10 µM; active compounds read high
[17] = target: Short transient receptor potential channel 6 (Mus musculus) (UniProt Q61143); experiment: mouse TRPC6 channel activators, confirmation, HEK293 cells, membrane potential dye, duplicate (AID 488961;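 active means ratio signal rise beyond 5 SD above unstimulated control wells' mean, seen in both duplicate runs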); settings: HEK293-TRPC6 membrane potential dye fluorescence, FDSS, at 10 µM; active compounds read high
[18] = target: Potassium voltage-gated channel subfamily E member 1 (Homo sapiens) + Potassium voltage-gated channel subfamily KQT member 1 (Homo sapiens) (UniProt P15382+P51787); experiment: KCNQ1/KCNE1 complex potentiators, confirmation, selectivity assay for KCNQ1 potentiator project, thallium flux, CHO-K1 KCNQ1/E1 cells (AID 493186;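 active means mean duplicate activation above the buffer control mean plus 5 SD of those controls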); settings: FluxOR thallium flux, at 10 µM
Sequence of Potassium voltage-gated channel subfamily E member 1 (Homo sapiens) + Potassium voltage-gated channel subfamily KQT member 1 (Homo sapiens) (P51787 whole entry, looked up): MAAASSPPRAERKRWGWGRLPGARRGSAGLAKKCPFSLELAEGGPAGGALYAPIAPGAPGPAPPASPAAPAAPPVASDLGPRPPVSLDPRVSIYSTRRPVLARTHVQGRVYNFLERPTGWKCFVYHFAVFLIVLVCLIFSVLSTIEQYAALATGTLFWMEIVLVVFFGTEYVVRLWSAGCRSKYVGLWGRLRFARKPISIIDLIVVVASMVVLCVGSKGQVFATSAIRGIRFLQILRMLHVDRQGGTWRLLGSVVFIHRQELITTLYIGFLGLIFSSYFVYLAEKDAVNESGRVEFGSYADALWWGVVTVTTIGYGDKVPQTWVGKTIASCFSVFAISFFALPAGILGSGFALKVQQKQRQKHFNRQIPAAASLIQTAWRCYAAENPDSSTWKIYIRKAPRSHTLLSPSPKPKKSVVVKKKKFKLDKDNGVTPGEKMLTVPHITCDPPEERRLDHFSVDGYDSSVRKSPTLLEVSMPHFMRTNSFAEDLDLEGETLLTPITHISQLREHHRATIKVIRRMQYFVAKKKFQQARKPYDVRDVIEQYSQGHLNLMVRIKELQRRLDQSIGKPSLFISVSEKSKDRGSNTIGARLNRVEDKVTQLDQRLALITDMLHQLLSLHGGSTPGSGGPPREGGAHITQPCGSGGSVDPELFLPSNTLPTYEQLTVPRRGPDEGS

Sequence of Potassium voltage-gated channel subfamily KQT member 1 (Homo sapiens) (P51787 whole entry, looked up): as above
Sequence of Inward rectifier potassium channel 2 (Mus musculus) (P35561 whole entry, looked up): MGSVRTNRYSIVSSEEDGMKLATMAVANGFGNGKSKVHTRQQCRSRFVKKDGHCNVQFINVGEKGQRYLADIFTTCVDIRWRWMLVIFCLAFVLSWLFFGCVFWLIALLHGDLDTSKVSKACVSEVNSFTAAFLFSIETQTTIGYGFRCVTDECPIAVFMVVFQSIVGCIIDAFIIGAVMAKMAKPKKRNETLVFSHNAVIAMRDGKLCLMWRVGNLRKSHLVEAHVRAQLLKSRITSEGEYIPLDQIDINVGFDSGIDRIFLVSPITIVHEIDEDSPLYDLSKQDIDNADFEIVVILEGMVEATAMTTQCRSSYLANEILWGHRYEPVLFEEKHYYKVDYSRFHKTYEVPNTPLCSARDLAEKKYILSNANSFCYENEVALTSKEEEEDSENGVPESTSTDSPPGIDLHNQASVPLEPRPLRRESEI
Sequence of Short transient receptor potential channel 6 (Mus musculus) (Q61143 whole entry, looked up): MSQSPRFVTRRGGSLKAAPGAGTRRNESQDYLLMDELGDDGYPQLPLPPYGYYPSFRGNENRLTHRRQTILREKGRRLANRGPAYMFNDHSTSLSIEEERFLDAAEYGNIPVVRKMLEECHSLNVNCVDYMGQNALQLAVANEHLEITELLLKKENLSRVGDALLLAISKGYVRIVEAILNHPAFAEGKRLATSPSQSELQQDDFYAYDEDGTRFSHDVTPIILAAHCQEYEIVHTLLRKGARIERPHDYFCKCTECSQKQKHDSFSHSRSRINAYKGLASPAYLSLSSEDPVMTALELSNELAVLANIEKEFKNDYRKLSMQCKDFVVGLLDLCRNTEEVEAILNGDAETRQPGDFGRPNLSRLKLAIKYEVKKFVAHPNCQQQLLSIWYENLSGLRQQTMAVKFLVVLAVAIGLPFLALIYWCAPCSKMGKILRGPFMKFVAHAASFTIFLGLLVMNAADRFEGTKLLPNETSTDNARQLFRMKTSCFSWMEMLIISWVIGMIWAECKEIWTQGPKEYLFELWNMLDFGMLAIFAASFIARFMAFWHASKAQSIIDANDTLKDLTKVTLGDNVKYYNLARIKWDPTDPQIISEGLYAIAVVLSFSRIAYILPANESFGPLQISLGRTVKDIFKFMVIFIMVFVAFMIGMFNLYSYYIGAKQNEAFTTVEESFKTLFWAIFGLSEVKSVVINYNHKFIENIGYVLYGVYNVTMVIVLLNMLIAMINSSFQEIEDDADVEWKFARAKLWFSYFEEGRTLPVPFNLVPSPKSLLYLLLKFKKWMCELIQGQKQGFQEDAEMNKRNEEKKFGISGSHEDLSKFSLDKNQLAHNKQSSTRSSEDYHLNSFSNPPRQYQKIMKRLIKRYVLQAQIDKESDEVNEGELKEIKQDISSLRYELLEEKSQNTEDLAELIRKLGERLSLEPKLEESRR
Sequence of Short transient receptor potential channel 4 (Mus musculus) (Q9QUQ5 whole entry, looked up): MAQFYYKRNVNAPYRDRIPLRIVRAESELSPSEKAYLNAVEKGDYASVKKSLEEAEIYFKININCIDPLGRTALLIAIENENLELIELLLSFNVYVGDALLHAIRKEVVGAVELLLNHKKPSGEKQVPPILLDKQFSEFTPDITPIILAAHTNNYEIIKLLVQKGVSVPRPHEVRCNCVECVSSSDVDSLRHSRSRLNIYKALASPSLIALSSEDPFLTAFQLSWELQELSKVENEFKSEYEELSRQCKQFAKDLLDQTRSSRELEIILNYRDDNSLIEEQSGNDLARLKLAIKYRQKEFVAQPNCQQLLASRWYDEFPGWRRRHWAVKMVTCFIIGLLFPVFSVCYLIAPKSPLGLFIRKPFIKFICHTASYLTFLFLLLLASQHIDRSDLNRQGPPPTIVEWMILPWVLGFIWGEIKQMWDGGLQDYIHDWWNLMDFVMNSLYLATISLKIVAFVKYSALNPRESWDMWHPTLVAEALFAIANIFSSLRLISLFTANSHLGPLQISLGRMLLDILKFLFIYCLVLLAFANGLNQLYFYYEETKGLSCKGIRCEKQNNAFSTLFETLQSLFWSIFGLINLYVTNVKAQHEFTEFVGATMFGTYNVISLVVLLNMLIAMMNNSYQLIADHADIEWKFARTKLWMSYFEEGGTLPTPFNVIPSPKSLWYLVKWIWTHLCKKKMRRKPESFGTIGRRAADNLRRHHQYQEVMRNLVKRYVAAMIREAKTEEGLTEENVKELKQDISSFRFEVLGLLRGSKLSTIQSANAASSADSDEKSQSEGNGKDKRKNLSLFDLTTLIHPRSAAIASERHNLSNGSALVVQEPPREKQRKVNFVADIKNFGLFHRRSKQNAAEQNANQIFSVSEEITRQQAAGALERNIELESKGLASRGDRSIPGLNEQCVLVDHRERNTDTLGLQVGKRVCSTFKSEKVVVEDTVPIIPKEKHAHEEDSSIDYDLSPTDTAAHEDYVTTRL

Cc1ccc(-n2nc3c(c2NC(=O)CCC2CCCCC2)CS(=O)C3)cc1 (stereo not given)
inactive: outcome [1] | outcome [2] | activity over 3SD threshold [6] -35.2% | outcome [7]
active: activity increase over 3SD of controls [3] 7.4% | activation over 3SD threshold [4] 30.1% | potentiation, less the hit threshold [5] 27.6%

CCOC(=O)c1sc(=S)n2c1[nH]c(=O)c1ccc(C(=O)OC)cc12
active: FluxOR signal as % of negative control (100 = no effect) [2] 174% | activation over 3SD threshold [4] 4.8% | potentiation, less the hit threshold [5] 26.7% | activation [8] 383% | potentiation [9] 108% | potentiation [10] 351%
inactive: outcome [1] | activity increase over 3SD of controls [3] -16.8% | activity over 3SD threshold [6] -43.9% | outcome [7] | outcome [11]

O=C(Nc1ccc(Oc2ccccc2)cc1)c1ccco1
inactive: outcome [1] | outcome [2] | activity increase over 3SD of controls [3] -13.5% | activity over 3SD threshold [6] -25.3%
active: activation over 3SD threshold [4] 26% | potentiation, less the hit threshold [5] 37.7% | current increase over 3SD of negative controls (%), active compounds read high [7] 9.43%

COc1ccc(NC(=O)/C(Cl)=C(/Cl)S(=O)Cc2ccc(C)cc2)cn1 (stereo not given)
active: potentiation, less the hit threshold [5] 0.8%
inactive: outcome [1] | outcome [2] | activity increase over 3SD of controls [3] -1.5% | activation over 3SD threshold [4] -20.5% | activity over 3SD threshold [6] -44.7% | outcome [7]

CCC1(C)Cc2c(sc3nnn(CC(=O)Nc4ccc(Cl)cc4)c(=O)c23)CO1 (stereo not given)
active: activation over 3SD threshold [4] 4.5% | potentiation, less the hit threshold [5] 2.2%
inactive: outcome [1] | outcome [2] | activity increase over 3SD of controls [3] -19.3% | activity over 3SD threshold [6] -36.4% | outcome [7]

CCN(CC(=O)NC(=O)NCc1ccccc1)Cc1nc2ccccc2c(=O)[nH]1
inactive: outcome [1] | outcome [2] | activity increase over 3SD of controls [3] -2.8% | activation over 3SD threshold [4] -14.6% | potentiation, less the hit threshold [5] -3% | activity over 3SD threshold [6] -39% | outcome [7]

Cc1[nH]n(-c2cccc(Cl)c2)c(=O)c1/C=N/n1c(C)nc2ccccc2c1=O
inactive: outcome [1] | activation over 3SD threshold [4] -26.8% | activity over 3SD threshold [6] -35.9% | outcome [7]
active: FluxOR signal as % of negative control (100 = no effect) [2] 145% | activity increase over 3SD of controls [3] 36% | potentiation, less the hit threshold [5] 1.8%

Cc1cccc(NC(=O)CSC(N)=O)c1C
inactive: outcome [1] | outcome [2] | activity increase over 3SD of controls [3] -5% | activation over 3SD threshold [4] -15.2% | activity over 3SD threshold [6] -46.1% | outcome [7]
active: potentiation, less the hit threshold [5] 56.1%

N=c1c2c(-c3ccccc3)c(-c3ccccc3)n(Cc3ccccc3)c2ncn1CCCO
inactive: outcome [2] | outcome [12] | outcome [13] | outcome [14] | outcome [15] | outcome [16] | outcome [17]
active: Tl flux remaining, % of negative control (active compounds read low) [1] 37%

CCOC(=O)c1c(NC(=S)NC)sc2c1CCCC2
active: FluxOR signal as % of negative control (100 = no effect) [2] 196% | activity increase over 3SD of controls [3] 6.2% | potentiation, less the hit threshold [5] 16.6% | activation [8] 318% | potentiation [9] 73% | potentiation [10] 289%
inactive: outcome [1] | activation over 3SD threshold [4] -17.4% | activity over 3SD threshold [6] -37.6% | outcome [7] | outcome [11]

CCn1c(=S)[nH]c2sc3c(c2c1=O)CCCCC3
inactive: outcome [1] | activity increase over 3SD of controls [3] -14.2% | activation over 3SD threshold [4] -21.6% | activity over 3SD threshold [6] -16.8% | outcome [7] | outcome [11]
active: FluxOR signal as % of negative control (100 = no effect) [2] 402% | potentiation, less the hit threshold [5] 43.5% | activation [8] 516% | potentiation [9] 258% | potentiation [10] 530%

COc1ccc(C(=O)Nc2ncc3c(n2)-c2ccccc2CC3)cc1
inactive: outcome [1] | outcome [2] | activity increase over 3SD of controls [3] -7.8% | potentiation, less the hit threshold [5] -1% | activity over 3SD threshold [6] -29.6% | outcome [7]
active: activation over 3SD threshold [4] 8.3%

CC1=C/C(=N\OS(=O)(=O)c2ccccc2)C=CC1=O
inactive: outcome [1] | outcome [2] | activity increase over 3SD of controls [3] -13.5% | activation over 3SD threshold [4] -8.8% | activity over 3SD threshold [6] -51.4% | outcome [7] | outcome [8] | outcome [9] | outcome [10] | outcome [11]
active: potentiation, less the hit threshold [5] 0.8%

Cc1[nH][nH]c(=O)c1C(c1ccc(-c2ccc(Cl)cc2)o1)c1c(C)[nH][nH]c1=O
inactive: outcome [1] | outcome [2] | outcome [8] | outcome [10] | outcome [11] | outcome [18]
active: potentiation [9] 27.5%

CCn1cc(CN2CCC(C(=O)Nc3cccc(-c4cccc(Cl)c4)c3)CC2)cn1
active: Tl flux remaining, % of negative control (active compounds read low) [1] 55%
inactive: outcome [2] | outcome [8] | outcome [9] | outcome [11]
